The values below come from PubChem BioAssay AID2284352 (EPA ToxCast).

SMILES strings stand for the structures. Inconclusive results are not listed. The source made the active and inactive calls. The calls were made as follows: active = hit-call score of the fitted dose curve at least 0.9, where 1 is the maximum; inconclusive = response in the unintended direction; inactive = score below 0.9.

This experiment deals with rainbow trout Peroxisome Proliferator-activated Receptor gamma (PPARg), gene 110528708. Description: ATG_rtPPARg_EcoTox2: Attagene TRANS-FACTORIAL EcoTox-2 HepG2 Assay for rainbow trout Peroxisome Proliferator-activated Receptor gamma (PPARg). How it is done: ATG_EcoTox2 is a cell-based, multiplexed assay created by modifying the existing Attagene TRANS-FACTORIAL system to include a panel of nuclear receptors from some or all the following species: human (Homo sapiens), african clawed frog (Xenopus laevis), rainbow trout (Oncorhynchus mykiss), japanese medaka (Oryzias latipes), and zebrafish (Danio rerio). The ECOTOX2-FACTORIAL format uses HepG2, a human liver cell line, with measurements taken at 24 hours after chemical dosing in a 24-well plate. ATG_rtPPARg_EcoTox2 is one of 29 assay components calculated in the ATG_EcoTox2 assay. It is designed to make measurements of mRNA induction, a form of inducible reporter, as detected with fluorescence intensity signals by Reverse transcription polymerase chain reaction (RT-PCR) and Capillary electrophoresis technology.The assay endpoint ATG_rtPPARg_EcoTox2 was analyzed in the positive analysis fitting direction relative to DMSO as the negative control and baseline of activity. Using a type of inducible reporter, measures of mRNA for gain-of-signal activity can be used to understand the reporter gene at the transcription factor-level as they relate to the gene PPARg. Furthermore, this assay endpoint can be referred to as a primary readout, because this assay has produced multiple assay endpoints where this one serves a reporter gene function. […]
Human liver HepG2 cells are transiently transfected with multiple reporter transcription units (MRTUs) in 6-well plates using FuGene 6 reagent (Roche; 3 ml FuGene/1 mg DNA). […] A major difference between the CIS and TRANS system is that in CIS activities of endogenous TFs are measured, whereas the TRANS assay evaluates changes in activities of exogenous, chimeric NR-Gal4 proteins. […] The fragments were purified using Qiaquick PCR columns (Qiagen), analyzed on an ABI 3130xL genetic analyzer (Applied Biosystems) with peak positions identified by using a set of X-rhodamine (ROX)-labeled MapMarker1000 molecular weight standards (BioVentures). […]
For the compound `O=C(O)C(F)(F)C(F)(F)C(F)(F)C(F)(F)C(F)(F)C(F)(F)C(F)(F)F`, the result was inactive.

In the case of `O=S(=O)(O)C(F)(F)C(F)(F)C(F)(F)C(F)(F)C(F)(F)C(F)(F)F`, the compound was called inactive.

In the case of `CCCCOCN(C(=O)CCl)c1c(CC)cccc1CC`, the compound was called inactive.
